Experiments:
Assay in all cases: PBM binding z-score (relative to random genomic background probes); higher = stronger binding; sequences stand for … in GC…GCGATTGACAGCGTAGAATGAAGG
[1] = system: FXR:RXRa (NR concentration 270 nM, RXRa partner concentration 90 nM)
How it was run: (§1)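 Binding buffer was PBS pH 7.4 with 2% milk, 0.02% Triton X-100, 1 mM DTT, 0.2 mg/mL BSA and 0.4 mg/ml salmon testes DNA. In it, ligand-free nuclear receptor dimers were incubated 1 h on custom Agilent 4×180K protein-binding microarrays carrying double-stranded probes. Antibodies against each partner (one per run) detected binding, and z-scores were calculated against random background probes after regression normalization of scanned fluorescence.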

[2] = system: LXRa:RXRa (NR concentration 270 nM, RXRa partner concentration 90 nM)
How it was run: as §1

[3] = system: LXRa homodimer (NR concentration 270 nM)
How it was run: as §1

[4] = system: LXRb:RXRa (NR concentration 270 nM, RXRa partner concentration 90 nM)
How it was run: as §1

[5] = system: LXRb homodimer (NR concentration 270 nM)
How it was run: as §1

[6] = system: PPARa:RXRa (NR concentration 270 nM, RXRa partner concentration 90 nM)
How it was run: as §1

[7] = system: PPARg:RXRa (NR concentration 180 nM, RXRa partner concentration 90 nM)
How it was run: as §1

[8] = system: PPARg:RXRa 270nM:90nM, anti-RXR (NR concentration 270 nM, RXRa partner concentration 90 nM)
How it was run: as §1

[9] = system: PPARg:RXRa 30nM:10nM, anti-RXR (NR concentration 30 nM, RXRa partner concentration 10 nM)
How it was run: as §1

[10] = system: PPARg:RXRa 90nM:30nM, anti-RXR (NR concentration 90 nM, RXRa partner concentration 30 nM)
How it was run: as §1

[11] = system: PPARg:RXRa DBDmut IVT, anti-RXR (DBD mutation: RXRa K156A/R161A, NR concentration 270 nM, RXRa partner concentration 90 nM)
How it was run: as §1

[12] = system: PPARg:RXRa IVT, anti-PPARg (NR concentration 270 nM, RXRa partner concentration 90 nM)
How it was run: as §1

[13] = system: PPARg DBDmut:RXRa IVT, anti-PPARg (DBD mutation: PPARg1 K132A/R137A, NR concentration 270 nM, RXRa partner concentration 90 nM)
How it was run: as §1

[14] = system: PPARg DBDmut IVT, anti-PPARg (DBD mutation: PPARg1 K132A/R137A, NR concentration 270 nM)
How it was run: as §1

[15] = system: PPARg homodimer (NR concentration 180 nM)
How it was run: as §1

[16] = system: PXR:RXRa (NR concentration 270 nM, RXRa partner concentration 90 nM)
How it was run: as §1

[17] = system: PXR homodimer (NR concentration 270 nM)
How it was run: as §1

[18] = system: RARa:RXR (NR concentration 270 nM, RXRa partner concentration 90 nM)
How it was run: as §1

[19] = system: RARa homodimer (NR concentration 270 nM)
How it was run: as §1

[20] = system: RARb:RXRa (NR concentration 270 nM, RXRa partner concentration 90 nM)
How it was run: as §1

Sequence | PBM binding z-score [1] | PBM binding z-score [2] | PBM binding z-score [3] | PBM binding z-score [4] | PBM binding z-score [5] | PBM binding z-score [6] | PBM binding z-score [7] | PBM binding z-score [8] | PBM binding z-score [9] | PBM binding z-score [10] | PBM binding z-score [11] | PBM binding z-score [12] | PBM binding z-score [13] | PBM binding z-score [14] | PBM binding z-score [15] | PBM binding z-score [16] | PBM binding z-score [17] | PBM binding z-score [18] | PBM binding z-score [19] | PBM binding z-score [20]
ATCTCTAGGAAAAAGTTCAGTGAATCCCGAGGAT | 0.0166 | 0.275 | 0.466 | 0.0384 | 0.735 | 0.653 | 1.18 | 3.25 | 1.41 | 2.47 | -0.718 | -0.0888 | 0.814 | 0.266 | 0.423 | 0.837 | 0.888 | 0.235 | 1 | 1.78
GCTAGTTGGTCAATAAAAGGTCACACACCGGTCG | 3.63 | 5.13 | 6.33 | 4.53 | 0.973 | 4.39 | 2.18 | 3.93 | 1.16 | 2.9 | 1.64 | 3.07 | 0.532 | 0.266 | 4.72 | 5.3 | 1.4 | 5.89 | 3.47 | 4.33
TAGAGTAGGTTACCAATGGGGCATTCAGCTTTCT | 0.195 | 1.62 | 0.13 | 1.22 | 1.02 | 1.68 | 1.3 | 1.96 | 1.16 | 1.72 | 4.68 | 4.33 | 0.638 | 0.725 | 1.06 | 0.312 | 0.223 | 0.669 | 1.18 | 1.33
GCTAGCAGGCCATTTGGGTCACTCACTGACGGGC | 0.237 | -0.137 | -0.55 | -0.212 | -0.64 | 1.16 | 0.358 | 0.596 | -0.357 | 0.202 | 2.26 | 2.51 | -1.21 | -1.1 | 0.122 | 0.354 | -0.0107 | 0.762 | -0.483 | 1.45
TCAGCCAGGTGAAGGTAACTCAGGTACGCAGTCG | 0.00852 | 1.19 | -0.431 | 0.138 | -1.48 | 0.696 | 0.4 | 1.32 | 2.09 | 1.5 | 1.65 | 1.33 | -0.394 | -0.849 | -0.828 | -0.0147 | -0.594 | 0.481 | -0.526 | 0.673
CCTACTCGGCCAAAGGTCATTGATTCCAATGCTC | 4.86 | 5.54 | 4.99 | 5.12 | 1.98 | 6.14 | 10.1 | 9.26 | 8.85 | 9.61 | 3.3 | 5.09 | 0.222 | -0.127 | 3.85 | 5.38 | 2.54 | 5.95 | 1.19 | 4.56
CCGACTTGGGCAAGGTTACCATAACGCACAGCCA | 0.05 | 0.652 | -0.339 | 0.538 | -0.76 | 0.821 | 0.77 | 0.417 | -0.317 | 0.00151 | 0.0909 | 0.144 | -0.175 | -0.816 | 0.358 | 0.327 | 0.162 | 0.774 | 0.309 | 0.889
TTACCAAGGTGAGCTGAGGTCGTAGATCCAACTC | 2.54 | 0.614 | -0.687 | 0.401 | -1.29 | 1.78 | 0.268 | 0.85 | -0.191 | 0.588 | 0.925 | 1.67 | -0.714 | -0.674 | -0.332 | 4.2 | -0.58 | 2.1 | -0.84 | 1.85
GCTGCTAGGTCAGGTTGGTAAGCTAACGGGTACG | 1.13 | 0.523 | -0.37 | 0.0783 | -0.406 | 1.51 | 0.427 | 0.848 | -0.218 | 0.338 | 2.81 | 2.17 | -1.03 | -1.39 | 0.662 | -0.0241 | -0.591 | 0.597 | -0.659 | 3.09
ATCGAAAGGTCGACGATGTGAGTATACACCGTTT | 3.67 | 3.02 | -0.0144 | 2.55 | 0.246 | 4.4 | 2.46 | 2.71 | 0.896 | 1.84 | 0.505 | 1.37 | 0.994 | 1.25 | 1.43 | 2.29 | 0.0146 | 3.17 | 0.516 | 3.94
CCTACTGGGCGAAAAAGGTCATTGATGCCGATAA | 3.16 | 3.79 | 2.59 | 3.91 | -0.182 | 4.45 | 1.67 | 3.1 | 0.977 | 1.93 | 0.836 | 1.94 | -0.234 | -0.941 | 2.25 | 4.39 | 1.04 | 4.66 | 0.67 | 3.68
GCTGCAAGGTCAGGTTGGTCAGCTAACGGGTACG | 4.43 | 2.88 | 0.0795 | 2.36 | 0.0855 | 3.65 | 1.36 | 2.37 | 0.236 | 1.42 | 1.24 | 1.7 | -0.124 | -0.859 | 1.91 | 2.44 | -0.0524 | 3.02 | 0.176 | 4.4
AGAATGAGGGTACCAAAGATCAGGGAAACGCTTG | -0.148 | 2.43 | -0.475 | 0.326 | -0.167 | 1.18 | 1.28 | 1.52 | 0.506 | 1.19 | 1.95 | 1.35 | 0.283 | 0.511 | -0.237 | -0.107 | 0.0728 | 0.253 | 0.0319 | 0.552
GTACCAAGGTGATTAGGTCGTTGATGAGTAGGCG | 0.478 | 0.469 | 0.085 | 0.0701 | -0.428 | 0.886 | 0.547 | 0.741 | -0.00723 | 0.0201 | 1.26 | 1.63 | 0.301 | -0.28 | 1.06 | 0.265 | 0.198 | 0.753 | 0.341 | 1.1
